An excerpt weighted towards active compounds, which were near 4.1% of everything screened.
BoNT-F LC inh: BoNT/F light chain protease inhibitors, primary screen, biochemical, flow cytometry, MLPCN library | Multiplex microsphere protease cleavage assay | inhibition, % at 10 µM | 360,000 compounds, 0.22% hits | AID 588497, 2011; in the data active means inhibition above about 35%, passing the limit was not always enough; inconclusive means no clear call, values can overlap the other calls
Anthrax LF prot: Bacillus anthracis LF protease inhibitors, primary screen, biochemical, multiplex microsphere, MLPCN library; Lethal factor (Bacillus anthracis), P15917; 360,000 compounds, 0.12% hits; multiplex microsphere protease cleavage assay; AID 588501, 2011; inhibition, % at 10 µM
Autofluor counter: compound fluorescence in toxin protease inhibitor counterscreen. 360,000 compounds, 3.1% hits. fluorescence intensity (no concentration beside the values). compound autofluorescence counterscreen, microsphere flow cytometry; active compounds read high. AID 624483; in the data active means fluorescence intensity above about 16000; inconclusive means no clear call, values can overlap the other calls
MazF activator: activators of E. coli MazEF toxin-antitoxin RNase, primary screen, biochemical, fluorescence, uHTS; 350,000 compounds, 0.32% hits; FAM/BHQ RNA-DNA oligo cleavage fluorescence, 5 h; Endoribonuclease toxin MazF (Escherichia coli (strain K12)), P0AE70; activation, % at 20 µM; AID 504720, 2011; in the data active means activation above about 50%
Target sequence (P0AE70 whole entry, looked up): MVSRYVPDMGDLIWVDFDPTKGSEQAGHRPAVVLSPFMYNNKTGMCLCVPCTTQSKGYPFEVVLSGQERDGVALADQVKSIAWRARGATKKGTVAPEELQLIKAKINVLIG
DUSP3 inh: VHR1 phosphatase inhibitors, primary screen, biochemical, absorbance, uHTS; recombinant VHR phosphatase, pNPP absorbance; 290,000 compounds, 0.52% hits; Dual specificity protein phosphatase 3 (Homo sapiens), P51452; inhibition, % at 13.3 µM; in the data active means inhibition above about 50%
Target sequence (P51452 whole entry, looked up): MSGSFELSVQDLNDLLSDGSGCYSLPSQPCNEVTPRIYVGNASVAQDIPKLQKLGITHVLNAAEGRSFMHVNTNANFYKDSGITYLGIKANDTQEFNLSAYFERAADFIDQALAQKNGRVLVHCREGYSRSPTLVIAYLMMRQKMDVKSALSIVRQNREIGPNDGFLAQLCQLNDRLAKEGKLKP
BoNT-A LC inh2: BoNT/A light chain protease inhibitors, primary screen, biochemical, flow cytometry, MLPCN library. 360,000 compounds, 0.17% hits. AID 588499, 2011. inhibition, % at 10 µM. Botulinum neurotoxin type A light chain protease (Clostridium botulinum A str. ATCC 3502). multiplex microsphere protease substrate cleavage
A number is an active result; n = inactive; u = inconclusive; x = no result given. Unless noted, no stated cut-off is given here; in the data, active means inhibition above about 30%; inconclusive means no clear call, values can overlap the other calls; inactive means below that.

SMILES | BoNT-F LC inh | Anthrax LF prot | Autofluor counter | MazF activator | DUSP3 inh | BoNT-A LC inh2
CN(CC(=O)NCc1ccco1)CC(=O)Nc1c(Cl)cccc1Cl | n | n | n | n | x | n
Cc1ccc(S(=O)(=O)c2nc(S(C)(=O)=O)sc2N2CCCCC2C)cc1 (stereo not drawn) | n | n | n | n | n | n
COc1ccc(CNC(=O)CN(Cc2ccc(Cl)cc2)S(=O)(=O)c2ccccc2)cc1 | n | n | 24986 | n | n | n
O=c1cc2oc3cc(O)c(O)cc3c(-c3ccccc3O)c-2cc1O | n | n | n | n | n | n
OC[C@@H]1CN(Cc2ccccc2)C[C@H](n2cnc3c(N4CCOCC4)ncnc32)O1 | n | n | n | x | x | n
N#Cc1c(N)nc2c(c1-c1cccnc1)CCCCC2 | n | n | 21866 | n | n | u
O=C(O)CC1S/C(=N/N=C/c2ccc(-c3ccccc3[N+](=O)[O-])o2)NC1=O (stereo not drawn) | n | n | 23815 | n | n | n
O=C1CC(c2ccc(S(=O)(=O)NCCOc3ccccc3)cc2)CN1 (stereo not drawn) | n | n | 21883 | n | n | n
COc1ccc(CNC(=O)Cn2nc(-c3ccc4c(c3)OCCO4)ccc2=O)cc1 | n | n | n | n | n | n
COCCN1C(=O)COc2ccccc2C1C(=O)NC(C)(C)C (stereo not drawn) | n | n | n | x | x | n
CC1(C(=O)NS(=O)(=O)c2ccc(C#N)cc2)CCN1C(=O)CC1CC1 (stereo not drawn) | n | n | n | x | x | n
Cc1ccc2c(CN3CCN(c4ccc(Cl)c(Cl)c4)CC3)cc(=O)oc2c1 | n | n | n | x | x | n
Cc1ccc(NC(=O)C2CCN(C(=O)OC(C)(C)C)CC2)cc1S(=O)(=O)N1CCCCC1 | n | n | n | n | x | n
CCn1c(CNC(=O)c2cccs2)nnc1SCC(=O)NCCc1ccccc1 | n | n | 24231 | n | n | u
COCCNS(=O)(=O)c1ccc(C2CNC(=O)C2)cc1 (stereo not drawn) | n | n | n | n | n | n
COC(=O)c1c(NC(=O)c2nn(C)cc2Cl)sc2c1CCCC2 | n | n | 20893 | n | n | u
COc1ccc(-c2nn(CC(=O)Nc3ccc(Cl)c(Cl)c3)c(=O)c3ccccc23)cc1 | n | n | n | n | 52 | n
CC(=O)NC1(C(F)(F)F)N=C2SCCN2C1=O (stereo not drawn) | n | n | 22076 | n | n | u
COc1ccc(OC)c(C(=O)c2coc3ccc(O)c(CN(C)C)c23)c1 | u | n | n | n | n | n
COC(=O)c1ccc(OCC(=O)c2ccccc2OC)cc1 | n | n | 20757 | n | n | u
O=c1c2c3c(sc2n(CCN2CCOCC2)c(=O)n1Cc1ccco1)CCCCC3 | n | u | u | n | n | n
COCCCn1c(=O)/c(=C\c2ccccc2OC(C)C)s/c1=C(/C#N)C(=O)Nc1ccc(C(=O)O)cc1 | n | n | n | n | n | n
CC1CCCN(c2nc3c(c(=O)n(C)c(=O)n3C)n2CCSc2nc3ccccc3s2)C1 (stereo not drawn) | n | n | 20318 | n | n | n
COc1ccc(-c2nnc(-c3ccc(OCC(C)C)cc3)o2)cc1 | n | n | n | n | n | n
CC(C)N(Cc1ccccc1)S(=O)(=O)c1ccc(-n2cccn2)cc1 | n | n | n | n | x | n
SMILES | BoNT-F LC inh | Anthrax LF prot | Autofluor counter | MazF activator | DUSP3 inh | BoNT-A LC inh2
COc1ccc(CN2CCN(Cc3ccc(C(F)(F)F)cc3)CC2)cc1 | n | n | n | n | n | n
CC(C)(C(=O)c1ccccc1)/[N+]([O-])=C/c1ccccc1 | n | n | 23931 | n | x | n
Cc1sc2ncn(CC(=O)NCCN3CCOCC3)c(=O)c2c1S(=O)(=O)N1CCC(C)CC1 | n | n | n | n | n | n
CCN(CC)CCN1C(=O)C(=O)/C(=C(/O)c2c(C)[nH]c(C(=O)OC)c2C)C1c1ccccc1 (stereo not drawn) | x | x | x | n | n | x
CCc1ccc(S(=O)(=O)Nc2nnc(N)s2)cc1 | u | n | n | n | n | n
Cc1c(/C=N/NC(=O)c2cccnc2)c2ccccc2n1Cc1ccccc1 | n | n | 24760 | n | n | n
CCOC(=O)c1cnn(CCOC(=O)C2CC2)c1NC(=O)C1CC1 | n | n | 20293 | n | n | n
Clc1ccccc1OCCCCN1CCCC1 | n | n | 20741 | n | n | n
CCOc1ccccc1NC(=O)c1cccc2ccccc12 | x | x | x | n | n | x
COc1ccccc1-c1ccc(=O)n(CC(=O)NC(C)(C)C)n1 | n | n | 16772 | n | n | u
Cc1cc(Nc2ccc3c(c2)OCCO3)n2ncnc2n1 | n | n | 22455 | n | n | n
CC(C)C1Oc2ccccc2N(CC(=O)NCCCN2C(C)CCCC2C)C1=O (stereo not drawn) | n | n | 23299 | n | n | n
CCN1C(=O)[C@H]2[C@H]3CN=C(SCc4ccc(C(=O)OC)cc4)N3[C@@](C)(C(=O)OC)[C@H]2C1=O | n | n | n | n | x | n
O=C(N/N=C/C=C/c1ccccc1)c1cccc(Br)c1 | n | n | n | 53 | n | n
Cc1ccc(-n2ncc3c(NCc4ccccn4)ncnc32)c(C)c1 | n | n | n | n | n | n
CCc1nnc(NC(=O)CSc2nnc(CNc3ccc(F)cc3)n2C2CCCCC2)s1 | n | n | 16238 | n | n | n
COCCNC(=O)C1(C)Cc2c(-c3cccc(C(F)(F)F)c3)ccnc2O1 (stereo not drawn) | n | n | n | x | x | n
O=C1CC(=O)C(n2cncn2)C(c2c(F)cccc2Cl)C1 (stereo not drawn) | n | n | 22544 | n | n | n
CCOC(=O)CNc1c(-c2ccccc2)nc2ccc(Cl)cn12 | n | n | n | n | n | n
CC(O)c1cccc(NC2=CC(=O)CC(C)(C)C2)c1 (stereo not drawn) | n | n | 22635 | n | n | n
COC(=O)CSc1nnc(-c2cccnc2)n1-c1cccc(OC)c1 | n | n | n | n | n | n
CCOC(=O)Cc1c(C)nc(N)[nH]c1=O | n | n | n | n | n | n
C=CCOc1cccn2c(N(C=O)Cc3ccccc3)c(CC)nc12 | n | n | n | x | x | n
Cn1c(=O)c2c(nc(Br)n2CC(=O)C23CC4CC(CC(C4)C2)C3)n(C)c1=O | n | n | 16360 | n | n | n
CCOc1ccc(C(=O)N/N=C/c2ccc(-c3ccc(S(=O)(=O)Nc4ncccn4)cc3)o2)cc1 | n | n | 22776 | n | n | n
O=C(Nc1ccccc1)N1CCCC1 | n | n | 23605 | n | n | n
COCCNc1nc2c(c(=O)n(Cc3cccc(Cl)c3)c(=O)n2C)n1C | n | n | n | n | x | n
COc1cccc(OC)c1C(=O)NC(=S)Nc1cc(-c2nc3ccccc3[nH]2)ccc1Cl | n | n | n | n | n | n
CC(=O)C(/C=N/c1ncc(C(F)(F)F)cc1Cl)=C(\C)O | n | n | n | n | n | n
